From PubChem BioAssay (NCATS)
Results filed as inconclusive are left out. Activity calls are given as the source filed them. Unless noted, calls come from the whole dose curve; as a rule, active = well fitted curve in the direction sought with a large enough effect; inconclusive = small, poorly fitted or top-dose-only effect, or another doubt; inactive = no such curve, though single readings can be large; an effect the other way counts as inactive or inconclusive.

Assays:
[1] = qHTS profiling of the MIPE4 collection as inhibitors of Plasmodium falciparum (3D7) proliferation (AID 743344; call rule not given here;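 note: scaled between DMSO vehicle wells and 0.29 µM artemisinin as full inhibition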); conditions: P. falciparum 3D7 in erythrocytes, SYBR Green DNA fluorescence, 72 h; at 28.5 µM unless noted
Method in brief: (§1)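 Erythrocytes infected with P. falciparum (0.3% parasitemia, 2.5% hematocrit) incubated with compounds 72 h at 37 C, 5% CO2. Lysis with saponin/Triton buffer containing SYBR Green I, overnight at room temperature in the dark; DNA fluorescence (485/535 nm) normalised to 0.29 uM artemisinin and DMSO.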

[2] = qHTS profiling of the MIPE4 collection as inhibitors of Plasmodium falciparum (DD2) proliferation (AID 743345; call rule not given here); conditions: P. falciparum Dd2 in erythrocytes, SYBR Green DNA, 72 h; at 28.5 µM unless noted
Method in brief: as §1

[3] = qHTS profiling of the MIPE4 collection as inhibitors of Plasmodium falciparum (DD2) proliferation (Rep 2) (AID 743346; call rule not given here); conditions: P. falciparum Dd2 in erythrocytes, SYBR Green DNA, 72 h; at 28.5 µM unless noted
Method in brief: as §1

[4] = qHTS profiling of the MIPE4 collection as inhibitors of Plasmodium falciparum (HB3) proliferation (AID 743347; call rule not given here;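 note: plate controls were DMSO vehicle wells for no effect and artemisinin wells for full effect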); conditions: P. falciparum HB3 in erythrocytes, SYBR Green DNA, 72 h; at 28.5 µM unless noted
Method in brief: as §1

[5] = High-throughput drug toxicity screening in the BPDCN cell line Gen2.2 (AID 1224824; call rule not given here;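 note: cells exposed to compounds for 48 h before reading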); conditions: Gen2.2 BPDCN cells; at 45.8 µM (top of the series) unless noted
Method in brief: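 CellTiter-Glo luminescence after 48 h compound exposure of Gen2.2 cells; percent activity set with DMSO as 100% and bortezomib (9.2 uM final) as 0%. Cells seeded at 500 per well, RPMI + 10% FBS, 37 °C.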

[6] = High-throughput drug toxicity screening in the BPDCN cell line Cal-1 (AID 1224825; call rule not given here); conditions: Cal-1 BPDCN cell viability, qHTS; at 45.8 µM (top of the series) unless noted
Method in brief: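 500 Cal-1 cells/well, RPMI + glutamine + 10% FBS (phenol red-free); cpd added by pin tool; 48 h, 37C, 5% CO2; CTG 15 min RT, lumi read. Normalised: DMSO 100%, bortezomib 9.2 uM 0%.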

[7] = qHTS assay for measurement of the activity of small molecule inhibitors on Zika virus induced Caspase-3 activity in human iPSC derived neural progenitor cells (hNPCs) (AID 1224857); note: nearly all actives have a fitted effect of over 65% in size; note: potency is the fitted concentration of half-maximal effect
Method in brief: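 hNPCs seeded 350 cells/well, cultured 16–20 h; compounds added 1 h before ZIKV (2 FFU/cell), 37 C 6 h. Caspase-Glo 3/7 luminescence after 30 min RT; % inhibition from induction scaled to uninfected (0%) and infected (100%) wells.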

[8] = qHTS assay for measurement of the activity of small molecule inhibitors on Zika virus induced Caspase-3 activity in human astrocytoma cells (AID 1224859); note: potency is the fitted concentration of half-maximal effect
Method in brief: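 Luminescence read-out (Caspase-Glo 3/7, 30 min RT) of caspase activity in SNB-19 cells infected 6 h with ZIKV, 2 FFU/cell, after 1 h compound pretreatment; % inhibition from induction normalised to uninfected (0%) and infected (100%) wells.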

[9] = qHTS Screen of the MIPE 4.0 Collection Against Ewings Sarcoma (RDES) (AID 1259252); note: nearly all actives have a fitted effect of over 35% in size; note: potency is the fitted concentration of half-maximal effect
Method in brief: (§2)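 Cells plated in serum-containing RPMI (5% FBS) and treated with compound dilutions for 48 h. Readout luminescent viability; normalization relied on vehicle (no inhibition) and media-only columns (full inhibition).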

[10] = qHTS Screen of the MIPE 4.0 Collection Against Ewings Sarcoma (TC71) (AID 1259253); note: nearly all actives have a fitted effect of over 40% in size; note: potency is the fitted concentration of half-maximal effect
Method in brief: as §2

[11] = qHTS Screen of the MIPE 4.0 Collection Against Ewings Sarcoma (EW8) (AID 1259255); note: nearly all actives have a fitted effect of over 35% in size; note: potency is the fitted concentration of half-maximal effect;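 for viability: 100% = DMSO-treated cells and 0% = medium-only wells without cells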
Method in brief: as §2

[12] = qHTS profiling for inhibitors of Plasmodium falciparum (HB3) proliferation (AID 743324); conditions: Plasmodium falciparum HB3 blood-stage proliferation; at 28.7 µM (top of the series) unless noted;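 note: 100% = DMSO vehicle wells and 0% = artemisinin-treated control wells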
Method in brief: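 P. falciparum HB3 grown in erythrocytes (0.3% parasitemia, 2.5% hematocrit final) with compound for 72 h at 37 C, 5% CO2. Parasite DNA detected by SYBR Green after saponin/triton lysis overnight; normalized to 0.29 uM artemisinin and DMSO.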

[13] = Identifying Small Molecule Inhibitors of Pancreatic Cancer Stem Cells (SN12C, Spheroid) (AID 1259360); conditions: Potency: SN12C spheroid viability;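 note: 100% = DMSO-treated cells and 0% = wells without cells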
Method in brief: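 Spheroids grown 14 days in stem cell media on nonadherent hydrogel before screening; cells attached 4 h, then compound exposure 48 h at 37C, 5% CO2. CellTiter-Glo luminescence normalized to DMSO (no inhibition) and no-cell wells (full inhibition).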

[14] = Identifying Small Molecule Inhibitors of Pancreatic Cancer Stem Cells (A278, Adherent) (AID 1259361);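 note: viability read after 48 h compound exposure; nearly all actives have a fitted effect of over 35% in size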
Method in brief: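 Pre-formed 14-day tumor spheroids or adherent cells dosed and incubated 48 h, 37C, 5% CO2. Viability assessed by CellTiter-Glo.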

[15] = Identifying Small Molecule Inhibitors of Pancreatic Cancer Stem Cells (Panc1, Adherent) (AID 1259362); conditions: Potency: viability;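 note: compound exposure lasted 48 h before the viability read; plate controls were DMSO-treated cells for no effect and cell-free media wells for full effect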
Method in brief: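 Luminescent ATP readout (CellTiter-Glo) quantifies surviving cells after a 48 h drug incubation. Normalization uses DMSO wells as no inhibition and media-only wells as full inhibition; bortezomib served as positive control.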

[16] = qHTS assay to identify small molecule inhibitors of chordoma cells - UCH-1 (AID 1259355); note: % is set by controls: 0 for no effect and ±100 for the full control effect; nearly all actives have a fitted effect of over 55% in size
Method in brief: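 Seed 800 cells per well; incubate overnight at 37 C, 5% CO2. Add test compounds (15 concentrations), then the auranofin–topoisomerase-agent combination. Incubate 48hr, add CellTiter-Glo, wait 30min, read luminescence.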

[17] = qHTS Screen of the MIPE 4.0 Collection Against Ewings Sarcoma (TC32) (AID 1259256);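 note: 100% = DMSO-treated cells and 0% = medium-only wells without cells; nearly all actives have a fitted effect of over 45% in size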
Method in brief: as §2

Structure (SMILES): Nc1ncnc2c1ncn2[C@@H]1O[C@H](CO)[C@@H](O)[C@@H]1O
- parasite growth, % of DMSO control [1]: 6.49%
- parasite growth remaining, % of DMSO control (lower = more inhibition) [2]: 98%
- parasite growth, % of control (lower = inhibition) [3]: 6.61%
- growth, % of control [4]: 6.56%
- cell viability, % of control (lower = more cytotoxic) [5]: 108%
- viability (% of control) [6]: 18.3%
- Potency [7]: inactive
- Potency [8]: inactive
- Potency [9]: 16.6 µM (active)
- Potency [10]: 6.62 µM (active)
- Potency [11]: 5.26 µM (active)

Structure (SMILES): CC(O)=C(C#N)C(=O)Nc1ccc(C(F)(F)F)cc1
- remaining proliferation (% of control), lower = more inhibition [12]: 98.9%
- parasite growth remaining, % of DMSO control (lower = more inhibition) [2]: 89.7%
- parasite growth, % of control (lower = inhibition) [3]: 63.9%
- growth, % of control [4]: 83.8%
- cell viability, % of control (lower = more cytotoxic) [5]: 75%
- viability (% of control) [6]: 81.4%
- Potency [7]: 1.18 µM (active)
- Potency [8]: 1.18 µM (active)
- Potency [9]: 23.5 µM (active)
- Potency [10]: 18.7 µM (active)
- Potency [11]: 20.9 µM (active)
- Potency [13]: inactive
- IC50 (viability decrease) [14]: 16.6 µM (active)
- Potency [15]: inactive

Structure (SMILES): C[C@@H]1O[C@@H](O[C@H]2CC[C@@]3(C)[C@H](CC[C@@H]4[C@H]3C[C@@H](O)[C@]3(C)[C@@H](C5=CC(=O)OC5)CC[C@]43O)C2)C[C@H](O)[C@@H]1O[C@H]1C[C@H](O)[C@H](O[C@H]2C[C@H](O)[C@@H](O)[C@@H](C)O2)[C@H](C)O1 (stereo in doubt)
- parasite growth, % of DMSO control [1]: 57.6% [at 57.5 µM]
- parasite growth remaining, % of DMSO control (lower = more inhibition) [2]: 91.8% [at 57.5 µM]
- parasite growth, % of control (lower = inhibition) [3]: 67.5% [at 57.5 µM]
- cell viability, % of control (lower = more cytotoxic) [5]: 7.85% [at 92.2 µM]
- viability (% of control) [6]: 4.87% [at 92.2 µM]
- Potency [7]: inactive
- Potency [8]: inactive
- Potency [9]: 0.34 µM (active)
- Potency [10]: 0.241 µM (active)
- Potency [11]: 0.215 µM (active)

Structure (SMILES): CC[C@H](NC(=O)[C@H](C)NC)C(=O)N1C[C@@H](O)C[C@H]1Cc1c(-c2[nH]c3cc(F)ccc3c2C[C@H]2C[C@H](O)CN2C(=O)[C@H](CC)NC(=O)[C@H](C)NC)[nH]c2cc(F)ccc12
- parasite growth, % of DMSO control [1]: 4.9%
- parasite growth remaining, % of DMSO control (lower = more inhibition) [2]: 8.23%
- parasite growth, % of control (lower = inhibition) [3]: 6.15%
- growth, % of control [4]: 6.85%
- cell viability, % of control (lower = more cytotoxic) [5]: 19.2%
- viability (% of control) [6]: 7.23%
- Potency [7]: inactive
- Potency [8]: inactive
- Potency [9]: inactive
- Potency [10]: inactive
- Potency [11]: inactive

Structure (SMILES): Cc1cc2nc3c(=O)[nH]c(=O)nc-3n(CC(O)C(O)C(O)CO)c2cc1C (stereo unspecified)
- parasite growth, % of DMSO control [1]: 21.3%
- parasite growth remaining, % of DMSO control (lower = more inhibition) [2]: 57.4%
- parasite growth, % of control (lower = inhibition) [3]: 22.3%
- growth, % of control [4]: 17.8%
- cell viability, % of control (lower = more cytotoxic) [5]: 77.3%
- viability (% of control) [6]: 101%
- Potency [7]: inactive
- Potency [8]: inactive
- Potency [9]: inactive
- Potency [10]: 26.4 µM (active)
- Potency [11]: inactive
- outcome [16]: inactive

Structure (SMILES): Cc1ccccc1C(=O)c1ccc(Nc2ccc(Br)cc2N)cc1Cl
- parasite growth, % of DMSO control [1]: 27.4%
- parasite growth remaining, % of DMSO control (lower = more inhibition) [2]: 44.1%
- parasite growth, % of control (lower = inhibition) [3]: 40%
- growth, % of control [4]: 28.4%
- cell viability, % of control (lower = more cytotoxic) [5]: 182%
- viability (% of control) [6]: 79.6%
- Potency [7]: inactive
- Potency [8]: inactive
- Potency [9]: 23.5 µM (active)
- Potency [10]: 16.6 µM (active)
- Potency [11]: 23.5 µM (active)

Structure (SMILES): C[C@]12CCC3=C4CCC(=O)C=C4CC[C@@H]3[C@H]1CC[C@@]2(O)CC#N
- parasite growth, % of DMSO control [1]: 92.8%
- parasite growth remaining, % of DMSO control (lower = more inhibition) [2]: 97.5%
- parasite growth, % of control (lower = inhibition) [3]: 71%
- growth, % of control [4]: 93%
- cell viability, % of control (lower = more cytotoxic) [5]: 106%
- viability (% of control) [6]: 107%
- Potency [7]: inactive
- Potency [8]: inactive
- Potency [9]: inactive
- Potency [10]: inactive
- Potency [11]: inactive
- Potency [17]: inactive
